This is an account of results in PubChem BioAssay (NCATS).

Where “and” joins values, the source holds several entries; their conditions need not be identical. Identical values can stand only once. Inconclusive results are not listed. Calls of active or inactive are those of the source. Unless noted, the call rests on the fitted dose curve; in most records, active means well fitted curve in the direction sought with a large enough effect; inconclusive means small, poorly fitted or top-dose-only effect, or another doubt; inactive means no such curve, though single readings can be large; an effect the other way counts as inactive or inconclusive. Bounds are passed on as bounds.

Assay [1] can be described thus: Primary qHTS for small molecule stabilizers of the endoplasmic reticulum resident proteome: Secreted ER Calcium Modulated Protein (SERCaMP) assay (AID 1508630). Further: on the % scale 0 is the no-effect control and ±100 the full control effect. A digest of the protocol: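 The SH-SY5Y reporter protocol was run at 3 concentrations up to 38.3 uM (primary) or 11 concentrations (follow-up): 16 h compound, 100 nM thapsigargin for 4 h, then extracellular luciferase luminescence.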
A general note: Quantitative high-throughput screening tests each substance at several concentrations.

Assay [2] deals with Lysosomal acid glucosylceramidase (Homo sapiens) (UniProt P04062). Description: Glucocerebrosidase-p2 (AID 348; in the data active means potency below about 10 µM; further: potency means the concentration at half of the fitted maximal effect). Conditions: purified GBA, blue fluorogenic substrate, 40 min. A digest of the protocol: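 Normal human glucocerebrosidase (0.2 nM) with blue fluorogenic substrate (80 uM final) in citrate/phosphate pH 5.9 with 10mM sodium taurocholate, 0.01% tween-20; 40 min RT, NaOH/glycine stop; fluorescence Ex 365/Em 440; AC50 from a titration from 0.6 nM upwards.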
Sequence of Lysosomal acid glucosylceramidase (Homo sapiens) (P04062 whole entry, looked up): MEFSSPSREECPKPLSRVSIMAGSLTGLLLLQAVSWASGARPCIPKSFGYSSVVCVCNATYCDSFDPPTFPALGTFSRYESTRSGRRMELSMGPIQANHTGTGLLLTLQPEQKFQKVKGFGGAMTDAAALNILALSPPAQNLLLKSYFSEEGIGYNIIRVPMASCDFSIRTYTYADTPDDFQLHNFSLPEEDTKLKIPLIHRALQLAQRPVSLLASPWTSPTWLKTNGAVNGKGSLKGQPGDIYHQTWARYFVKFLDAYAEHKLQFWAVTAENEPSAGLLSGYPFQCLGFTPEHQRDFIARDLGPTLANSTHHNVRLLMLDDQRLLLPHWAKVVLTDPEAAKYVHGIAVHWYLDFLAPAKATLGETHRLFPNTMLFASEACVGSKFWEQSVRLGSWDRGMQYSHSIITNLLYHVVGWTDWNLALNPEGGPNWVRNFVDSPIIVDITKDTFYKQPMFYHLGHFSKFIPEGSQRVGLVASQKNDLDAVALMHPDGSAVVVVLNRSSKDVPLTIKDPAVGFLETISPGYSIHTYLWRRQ

A short description of assay [3]: AP1 Signaling Pathway (AID 357; active means well fitted curve in either direction with a large enough effect, not every such curve was filed as active;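 further: ME-180 reporter cells stimulated with EGF at its EC50 level; on the % scale 0 is the no-effect control and ±100 the full control effect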). In short, it runs like this:
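A ratiometric CCF4 readout (405 nm excitation; 460 and 530 nm emission) quantified AP-1-driven beta-lactamase in ME-180 cells after 5 h with compound and EC50 EGF; AC50 values were derived for activators and inhibitors.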

Assay [4] addresses Cytochrome P450 1A2 (Homo sapiens) (UniProt P05177). Description: p450-cyp1a2 (AID 410; calls by dose curve;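 further: -100% = full effect of reference inhibitor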). In short, it runs like this:
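20nM CYP1A2, 100uM Luciferin-ME (=Km), 100mM KPO4; cpd 10 min RT; +NADPH regen, 60 min RT; stop/detect 20 min; luminescence. Normalized to furafylline 57 uM = full inhibition.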

Assay [5] is described as follows: Stat Signaling Pathway (AID 446; active means well fitted curve in either direction with a large enough effect, not every such curve was filed as active;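 further: ME-180 cervical cancer cells given 40 pM IL-6 alongside compound; SIE-controlled beta-lactamase reporter measured as 460/530 nm FRET emission ratio; on the % scale 0 is the no-effect control and ±100 the full control effect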). In short, it runs like this:
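Compound effects on IL-6-induced STAT reporter activity were measured in ME-180 cells. After overnight culture, cells were co-treated with 40 pM IL-6 for 5 hrs before beta-lactamase substrate loading at room temperature.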

Assay [6] addresses Glucocorticoid receptor (Homo sapiens) (UniProt P04150). Briefly: GR-EFC Redistribution (AID 451; calls by dose curve; further: potency means the concentration at half of the fitted maximal effect). Particulars: CHO-K1 GR-EFC translocation, beta-gal luminescence, 2 h. A digest of the protocol:
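Translocation of GR-ED fusion to nuclear EA restores b-gal, read by luminescence after 1 h room-temperature detection. Engineered CHO-K1 biosensor cells, 1,000/well, exposed 2 h at 37 C to titrations up to 46 uM final.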

The target of assay [7] is Mitogen-activated protein kinase 10 (Mus musculus) (UniProt Q61831). Description: JNK3 AlphaScreen Assay (AID 530; active means well fitted curve in either direction with a large enough effect, not every such curve was filed as active;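 further: kinase came from lysate of stimulated human HepG2 cells; signal reports phosphorylation of biotinylated GST-cJun 1-79 at Ser73 with 10 µM ATP; on the % scale 0 is the no-effect control and ±100 the full control effect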). A digest of the protocol: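 Kinase buffer: 20 mM Tris-HCl pH 7.6, 10 mM MgCl2, 1 mM DTT, 0.1 mM Na3VO4, 0.01% Tween-20; ATP 10 uM. Substrate biotin-GST-cJun(1-79), enzyme from activated HepG2 lysates. Detection by Ser73 phospho-antibody AlphaScreen.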
(In general: Bead proximity is the source of the signal in Alpha formats.)

Assay [8] addresses 3',5'-cyclic-AMP phosphodiesterase 4B (Homo sapiens) (UniProt Q07343). Briefly: qHTS Assay for Inhibitors of PDE-IV (AID 607; active means well fitted activation curve with a large enough effect in the main read-out, with a control signal flat, not every such curve was filed as active; further: % of control where 0% means no effect). In short, it runs like this: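 ACTOne HEK293 cells carry a modified cAMP-gated CNG channel and express endogenous PDE4; plated 1000 cells/well, compounds up to 22.9 uM final. Membrane-potential dye fluorescence (ex 535/em 590) was read; parental cells received 10 uM forskolin + 100 uM RO 20-1724.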

The target of assay [9] is Cytochrome P450 3A4 (Homo sapiens) (UniProt P08684). Briefly: qHTS Assay for Activators of Cytochrome P450 3A4 (AID 885). Further: nearly all actives have a fitted effect of over 65% in size. In short, it runs like this:
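CYP3A4 activity: Luciferin-PPXE O-dealkylation, 25uM substrate, 200mM KPO4, RT throughout. Read-out is luciferase luminescence; higher values reflect activation.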

A short description of assay [10]: qHTS Assay for Lipid Storage Modulators (AID 1519; calls by dose curve). Particulars: Drosophila S3 cells, BODIPY lipid droplet/cell ratio, laser cytometry, cells loaded with oleic acid. A digest of the protocol:
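Cells seeded at 5,000 per well were treated with compounds over a concentration series and loaded with oleic acid (400 uM, as added). Lipid droplet fluorescence (488 nm excitation, 500-530 nm channel) was read by laser-scanning cytometry and normalized to 20 uM Triacsin C.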

Assay [11] in a line: Confirmatory qHTS for small molecule stabilizers of the endoplasmic reticulum resident proteome: Secreted ER Calcium Modulated Protein (SERCaMP) assay (AID 1508628). Further: potency means the concentration at half of the fitted maximal effect; nearly all actives have a fitted effect of over 40% in size. In short, it runs like this:
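GLuc-SERCaMP-expressing SH-SY5Y cells, pretreated 16 h with compound, are challenged with thapsigargin to empty ER calcium stores; after 4 h, coelenterazine is added directly to the medium and luminescence is imaged.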

For assay [12], the target named is Calcium and integrin-binding protein 1 (Homo sapiens) (UniProt Q99828). Description: Primary qHTS for Identification of Calcium Integrin Binding Protein 1 (CIB1) Competitor (AID 1508620). A digest of the protocol: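 CIB1-GST (1 uM final) and compound incubated 15 min at room temperature before adding FITC-alphaIIb peptide tracer (100 nM final). Competition for binding read by fluorescence polarization (ex 480, em 540) after another 15 min at room temperature.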
Sequence of Calcium and integrin-binding protein 1 (Homo sapiens) (Q99828 whole entry, looked up): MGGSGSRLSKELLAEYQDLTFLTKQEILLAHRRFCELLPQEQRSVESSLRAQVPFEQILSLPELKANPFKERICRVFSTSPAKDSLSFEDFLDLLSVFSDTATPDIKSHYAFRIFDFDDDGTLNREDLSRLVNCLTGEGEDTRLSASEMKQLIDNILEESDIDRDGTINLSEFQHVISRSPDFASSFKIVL

The nature of assay [13]: NFAT Signaling Pathway (AID 444; active means well fitted curve in either direction with a large enough effect, not every such curve was filed as active). Particulars: Jurkat NFAT-bla M1, carbachol, beta-lactamase ratio, 5 h. A digest of the protocol: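 Read-out: CCF4 FRET ratio (460 nm/530 nm) after 1 h RT dye loading, used for %activity and AC50 from titration series. Cells: Jurkat NFAT-β-lactamase/M1 line, treated with compound plus 1 uM carbachol for 5 h, 37 °C.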
In assay [14] the target is DNA repair nuclease/redox regulator APEX1 (Homo sapiens) (UniProt P27695). Briefly: qHTS Validation Assay for Inhibitors of the Human Apurinic/apyrimidinic Endonuclease 1 (APE1) (AID 1705; further: potency means the concentration at half of the fitted maximal effect). In short, it runs like this: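 Activity read as rising fluorescence (598 nm emission, 525 nm excitation) from incision of a TAMRA/BHQ-2 duplex carrying a THF abasic site (50 nM). Compound and enzyme sat 15 min at RT before substrate start; signal change between first and third 60-s reads.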
Sequence of DNA repair nuclease/redox regulator APEX1 (Homo sapiens) (P27695 whole entry, looked up): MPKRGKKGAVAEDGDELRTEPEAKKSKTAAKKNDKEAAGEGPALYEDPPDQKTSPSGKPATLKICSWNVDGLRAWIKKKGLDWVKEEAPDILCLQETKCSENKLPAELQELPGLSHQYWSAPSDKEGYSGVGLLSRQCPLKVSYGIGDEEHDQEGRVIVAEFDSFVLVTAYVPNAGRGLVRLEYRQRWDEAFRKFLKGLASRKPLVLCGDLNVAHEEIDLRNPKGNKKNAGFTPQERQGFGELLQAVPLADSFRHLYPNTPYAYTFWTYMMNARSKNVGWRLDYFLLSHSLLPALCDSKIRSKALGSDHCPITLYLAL

The nature of assay [15]: Confirmation and Secondary Assay for Modulators of Hemoglobin Beta Chain Splicing at IVS2 654 locus (AID 910).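 Further: HeLa cells stably carrying EGFP split by mutant beta-globin IVS2-654 intron; per-well total GFP intensity by laser scanning cytometry after 2-day treatment; % of control where 0% means no effect.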 A digest of the protocol: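 Readout: per-well total peak green fluorescence (488 nm ex, 500–520 nm em) from objects 5–250 µm, reflecting correct splicing of an EGFP-654 reporter. Compounds were applied for 2 days at 37 °C to overnight-plated HeLa EGFP-654 cells; controls were DMSO and 500 nM IVS2-654 PNA.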

A short description of assay [16]: Confirmation and Secondary Assay for Modulators of Hemoglobin Beta Chain Splicing at IVS2 705 locus (AID 930).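 Further: HeLa cells stably expressing the EGFP-705 splicing reporter; GFP fluorescence per well restored by corrected splicing of the IVS2-705 intron in EGFP; % of control where 0% means no effect.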 In short, it runs like this: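 Per-well GFP, captured at 1 x 8 µm resolution with 488 nm excitation, served as the read-out for HeLa EGFP-705 cells incubated 2 days with test compound versus DMSO.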
In assay [17] the target is Glucocorticoid receptor (Homo sapiens) (UniProt P04150). Briefly: GR-GFP Redistribution (AID 450;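 active means compounds whose dose series gives a full or clear partial fitted curve of increased nuclear translocation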; further: potency means the concentration at half of the fitted maximal effect). Conditions: U2OS GR-GFP nuclear translocation, laser cytometry, 2 h.
Sequence of Glucocorticoid receptor (Homo sapiens) (P04150 whole entry, looked up, the tested form may be a part): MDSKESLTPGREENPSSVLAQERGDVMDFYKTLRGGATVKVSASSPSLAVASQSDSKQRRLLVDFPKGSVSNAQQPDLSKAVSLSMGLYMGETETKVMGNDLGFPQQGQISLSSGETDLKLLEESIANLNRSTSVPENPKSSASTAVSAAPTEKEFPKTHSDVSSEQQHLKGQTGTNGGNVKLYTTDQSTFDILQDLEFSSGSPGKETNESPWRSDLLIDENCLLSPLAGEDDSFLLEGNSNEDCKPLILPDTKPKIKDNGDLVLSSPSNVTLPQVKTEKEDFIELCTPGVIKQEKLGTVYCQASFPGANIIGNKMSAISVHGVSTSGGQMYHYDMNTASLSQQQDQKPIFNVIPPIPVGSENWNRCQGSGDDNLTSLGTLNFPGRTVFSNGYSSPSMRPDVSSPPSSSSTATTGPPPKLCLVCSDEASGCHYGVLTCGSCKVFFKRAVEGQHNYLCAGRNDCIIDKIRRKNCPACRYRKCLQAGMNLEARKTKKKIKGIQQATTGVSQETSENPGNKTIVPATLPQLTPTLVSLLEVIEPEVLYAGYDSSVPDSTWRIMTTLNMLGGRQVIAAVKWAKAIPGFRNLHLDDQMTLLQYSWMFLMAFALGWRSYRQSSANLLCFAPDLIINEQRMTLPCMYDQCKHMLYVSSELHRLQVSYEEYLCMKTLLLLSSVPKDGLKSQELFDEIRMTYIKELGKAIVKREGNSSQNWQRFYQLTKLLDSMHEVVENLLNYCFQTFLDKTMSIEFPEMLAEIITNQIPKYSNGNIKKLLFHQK
Assay [18] concerns the target Ubiquitin carboxyl-terminal hydrolase 1 (Homo sapiens) (UniProt O94782). Description: Inhibitors of USP1/UAF1: Pilot qHTS (AID 504865).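 Further: rhodamine fluorescence freed from ubiquitin-rhodamine substrate followed over time; top concentration of the series differs between compounds; on the % scale 0 is the no-effect control and ±100 the full control effect; nearly all actives have a fitted effect of over 35% in size.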 A digest of the protocol:
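Deubiquitinase activity followed as kinetic rhodamine fluorescence release from 150 nM Ub-Rho. 1 nM USP1/UAF1 with compound, after 15 min room-temperature preincubation, in HEPES pH 7.8 buffer containing TCEP, EDTA, BSA and Tween-20.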

Where [19] appears, read: measured here: cell count channel max response.
Setting [20] is: measured here: lipid channel max response.

Sequence of 3',5'-cyclic-AMP phosphodiesterase 4B (Homo sapiens) (Q07343 whole entry, looked up): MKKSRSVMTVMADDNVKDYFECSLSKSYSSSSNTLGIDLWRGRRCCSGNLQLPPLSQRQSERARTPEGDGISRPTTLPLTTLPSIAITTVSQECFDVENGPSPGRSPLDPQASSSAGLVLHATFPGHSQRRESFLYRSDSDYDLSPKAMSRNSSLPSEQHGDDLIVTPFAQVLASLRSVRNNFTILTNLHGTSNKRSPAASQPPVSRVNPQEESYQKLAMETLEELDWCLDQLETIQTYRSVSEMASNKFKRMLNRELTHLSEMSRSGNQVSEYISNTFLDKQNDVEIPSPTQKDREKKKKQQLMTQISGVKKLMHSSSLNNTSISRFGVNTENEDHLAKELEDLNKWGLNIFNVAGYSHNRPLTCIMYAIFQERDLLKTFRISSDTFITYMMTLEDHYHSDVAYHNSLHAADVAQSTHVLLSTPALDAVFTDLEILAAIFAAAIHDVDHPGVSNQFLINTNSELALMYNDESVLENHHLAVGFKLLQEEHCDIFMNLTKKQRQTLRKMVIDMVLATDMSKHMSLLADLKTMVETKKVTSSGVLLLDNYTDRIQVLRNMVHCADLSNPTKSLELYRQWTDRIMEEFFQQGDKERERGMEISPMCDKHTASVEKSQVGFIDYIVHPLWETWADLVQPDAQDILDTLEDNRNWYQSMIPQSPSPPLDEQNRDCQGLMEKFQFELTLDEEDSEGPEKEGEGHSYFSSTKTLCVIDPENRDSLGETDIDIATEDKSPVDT
Sequence of Cytochrome P450 3A4 (Homo sapiens) (P08684 whole entry, looked up): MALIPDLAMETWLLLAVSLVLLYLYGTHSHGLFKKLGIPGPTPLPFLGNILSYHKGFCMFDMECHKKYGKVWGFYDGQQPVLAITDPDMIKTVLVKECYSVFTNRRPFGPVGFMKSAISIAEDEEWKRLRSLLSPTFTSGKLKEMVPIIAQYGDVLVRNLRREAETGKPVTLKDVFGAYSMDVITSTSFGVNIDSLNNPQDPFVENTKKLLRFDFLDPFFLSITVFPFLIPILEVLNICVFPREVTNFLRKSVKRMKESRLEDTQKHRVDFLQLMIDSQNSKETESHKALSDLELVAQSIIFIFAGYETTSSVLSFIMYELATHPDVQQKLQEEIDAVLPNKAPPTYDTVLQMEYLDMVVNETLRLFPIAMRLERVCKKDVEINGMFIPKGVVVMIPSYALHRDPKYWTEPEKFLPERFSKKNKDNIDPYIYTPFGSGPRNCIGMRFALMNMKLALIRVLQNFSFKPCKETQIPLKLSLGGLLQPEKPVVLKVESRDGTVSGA
Sequence of Cytochrome P450 1A2 (Homo sapiens) (P05177 whole entry, looked up): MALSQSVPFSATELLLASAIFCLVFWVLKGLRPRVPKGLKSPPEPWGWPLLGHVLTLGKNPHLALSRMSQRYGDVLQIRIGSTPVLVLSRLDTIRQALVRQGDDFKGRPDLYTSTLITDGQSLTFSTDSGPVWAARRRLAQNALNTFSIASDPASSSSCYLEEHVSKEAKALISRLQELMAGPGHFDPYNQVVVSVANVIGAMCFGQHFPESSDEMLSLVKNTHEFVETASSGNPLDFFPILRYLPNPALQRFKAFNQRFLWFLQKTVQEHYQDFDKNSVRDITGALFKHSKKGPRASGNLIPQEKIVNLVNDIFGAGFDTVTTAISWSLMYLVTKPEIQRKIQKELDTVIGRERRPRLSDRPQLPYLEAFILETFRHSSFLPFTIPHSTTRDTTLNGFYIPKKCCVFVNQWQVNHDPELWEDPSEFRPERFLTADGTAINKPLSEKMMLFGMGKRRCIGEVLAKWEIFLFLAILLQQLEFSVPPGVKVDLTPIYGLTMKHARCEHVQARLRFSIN
Sequence of Ubiquitin carboxyl-terminal hydrolase 1 (Homo sapiens) (O94782 whole entry, looked up): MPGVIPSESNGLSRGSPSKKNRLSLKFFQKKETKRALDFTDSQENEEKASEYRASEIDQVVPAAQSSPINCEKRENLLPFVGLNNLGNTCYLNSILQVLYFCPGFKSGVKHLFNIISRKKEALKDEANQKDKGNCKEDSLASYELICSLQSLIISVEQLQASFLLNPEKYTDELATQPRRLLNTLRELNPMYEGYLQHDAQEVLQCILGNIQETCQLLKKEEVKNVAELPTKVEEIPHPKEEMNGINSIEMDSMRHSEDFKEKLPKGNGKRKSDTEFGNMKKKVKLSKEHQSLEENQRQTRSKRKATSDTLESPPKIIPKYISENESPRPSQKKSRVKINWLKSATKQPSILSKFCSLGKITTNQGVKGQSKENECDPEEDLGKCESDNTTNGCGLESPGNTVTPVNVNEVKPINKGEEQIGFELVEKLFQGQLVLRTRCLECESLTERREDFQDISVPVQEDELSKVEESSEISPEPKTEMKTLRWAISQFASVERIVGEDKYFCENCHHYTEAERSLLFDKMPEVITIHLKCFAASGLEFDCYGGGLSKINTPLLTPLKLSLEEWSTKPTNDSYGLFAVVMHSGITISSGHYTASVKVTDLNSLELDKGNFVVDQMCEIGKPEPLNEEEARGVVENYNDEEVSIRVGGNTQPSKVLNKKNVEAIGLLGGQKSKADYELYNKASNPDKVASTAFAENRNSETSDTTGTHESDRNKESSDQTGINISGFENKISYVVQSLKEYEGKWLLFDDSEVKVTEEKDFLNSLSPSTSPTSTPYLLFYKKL

For the molecule `CC1(C)C2C[C@@H](O)[C@]3(C)C(CC[C@@]4(C)[C@H](c5ccoc5)C[C@H]5O[C@]543)[C@@]2(C)[C@@H](O)C[C@H]1O` (some centres undefined), the outcome in [1] was inactive.
Regarding `c1cc(N2CCCC3(CCNCC3)C2)ccn1`, the Potency was > 11.4 µM (inactive) in assay [2], > 46 µM (inactive) in assay [6] and 14.1 µM (active) in assay [11]. Moreover, the molecule was classed as inactive in [3], in assay [5] and in [7]. Also, the Potency result in assay [4], in [8] and in assay [9] was “inactive” each time. In addition, the activity change, negative = inhibition in [10] (at 57.5 µM (top of the series)) is 4.41% (inactive). Moreover, the max response was 13.5% in assay [10] (setting [19]) and 21.3% in [10] (setting [20]).
`S=P(c1ccccc1)(c1ccccc1)c1cnc2ccccn12`: in assay [12], the result was inactive.
For the molecule `CC1=C(C(=O)Nc2nccs2)C(c2ccccc2Br)N=C(Nc2nc3ccccc3o2)N1` (centres undefined), the outcome in assay [12] was inactive.
Regarding `CCCOC(=O)c1cc2c(cn1)[nH]c1ccccc12`, the result in [1] was inactive.
Still for that read-out and setting: then `CC[C@]12CCCN3CCC4(c5ccccc5NC4C(C(=O)O)C1)C32` (some centres undefined), with “inactive”.
`N#Cc1c(-c2ccc([N+](=O)[O-])o2)no[n+]1[O-]`: in assay [12], the result was inactive.
Consider `CC(n1cc(C[C@H](N)C(=O)O)c2ccccc21)n1cc(C[C@H](N)C(=O)O)c2ccccc21`, for which the result in assay [1] was inactive.
As to `CCc1c(C(=O)OC)ncc2[nH]c3cc(OC)c(OC)cc3c12`, in [13] (at 38 µM (top of the series)), the activity change, negative = inhibition was -26.6% (inactive). In assay [14], the Potency is 6.31 µM (active).
`COc1c2c(cc3c1OCO3)CC[N+](C)=C2`: the Potency entry in assay [15] and in [16] was “inactive” throughout.
Take `C=C(C)c1cc2cc(C(C)=O)c(O)cc2o1`: the Potency entry in assay [15] and in assay [16] was “inactive” each time.
As for `CCCN1CCc2cc(O)cc3c2C1Cc1ccc(O)c(O)c1-3` (centres undefined), the Potency entry in assay [14] was “inactive”.
In the case of `COc1ccc(NC(=O)N2CC[C@@]3(CCCN(C(=O)Oc4ccccc4)C3)C2)cc1`, the Potency in assay [2] was > 11.4 µM (inactive); in assay [6], > 46 µM (inactive). Further, the molecule was classed as inactive in [3], in assay [5], in assay [7] and in [1]. Besides, the Potency entry in assay [4], in assay [8] and in assay [9] was “inactive” throughout. The activity change, negative = inhibition in assay [13] (at 7.69 µM (top of the series)) is 4.32% (inactive).
As for `O=C(c1ccco1)N1CCC2(CC1)CN(Cc1ccncc1)C2`, the Potency in [2] is > 11.4 µM (inactive); in assay [6], > 46 µM (inactive). In addition, the result in assay [3], in [7] and in assay [1] was inactive. In addition, in assay [8], the Potency result is “inactive”.
Consider `COCC(=O)N1CCC2(CCCN(Cc3ccncc3)C2)CC1`, for which the results for the Potency in [2] and in assay [6] were > 11.4 µM (inactive) and > 46 µM (inactive), respectively. For the same molecule, the result in assay [3], in assay [5], in [7] and in assay [1] was inactive. Moreover, the Potency result in assay [4] and in [8] was “inactive” throughout.
As to `COc1ccc2c(c1O)-c1c(OC)c(OC)cc3c1[C@H](C2)N(C)CC3`, the result in assay [3], in assay [5] and in assay [7] was inactive. Moreover, the Potency in [17] is > 20.6 µM (inactive) and > 46 µM (inactive); in assay [6] it was > 20.6 µM (inactive) and > 46 µM (inactive). Also, the Potency result in assay [8], in [9] and in assay [18] was “inactive” throughout. Moreover, the activity change, negative = inhibition in [10] (at 25.7 µM (top of the series)) is 2.04% (inactive). Besides, the figures for the max response in assay [10] (setting [19]) and in [10] (setting [20]) were 5.35% and 2.2%, respectively.
Take `CC(C)[C@@]1(NC(=O)[C@@H]2C[C@@H]3c4cccc5[nH]cc(c45)C[C@H]3N(C)C2)O[C@@]2(O)C3CCCN3C(=O)[C@H](Cc3ccccc3)N2C1=O` (some centres undefined): the activity change, negative = inhibition in assay [10] (at 57.5 µM (top of the series)) was -0.282% (inactive). For the same molecule, the max response was -13.2% in assay [10] (setting [19]) and -14.4% in [10] (setting [20]). Further, the Potency entry in assay [14] was “inactive”.
Consider `CCCN1CCc2cccc3c2C1Cc1ccc(O)c(O)c1-3` (centres undefined), for which the activity change, negative = inhibition in [10] (at 57.5 µM (top of the series)) was 1.73% (inactive). For the same molecule, the values for the max response in assay [10] (setting [19]) and in [10] (setting [20]) were -26.8% and -25.9%, respectively. In assay [14], the Potency result is “inactive”.
